Results on 19 compounds are retold here after PubChem BioAssay (NCI).

What all share (test): NCI-60 one-dose screen, 48 h (100 = growth as untreated, 0 = no growth, -100 = all killed)
One assay concerns T-47D breast. The settings on record: 10 µM unless noted.
A further assay relates to BT-549 breast. Particulars: 10 µM unless noted.
Another assay concerns MDA-MB-435 melanoma. Particulars: 10 µM unless noted.
A further assay relates to MCF7 breast. The settings on record: 10 µM.
The subject of a further assay is HCT-116 colon. Particulars: 10 µM unless noted.
The subject of the next assay is HCC-2998 colon. The settings on record: 10 µM unless noted.
The next assay concerns KM12 colon. Particulars: 10 µM unless noted.
For a further assay, the system named is SW-620 colon. The settings on record: 10 µM unless noted.

“And” between values parts separate entries of the source, which are not always exact repeats. Identical values can stand only once. The panel holds about 83,000 compounds, 20% with a hit somewhere; the sample as a whole holds those more often.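 How to read the values: 0–100, growth inhibition (40 = 60% inhibited); 0, no net growth; -100 to 0, cell death (-40 = 40% of starting cells died; -100 = all dead).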 Values without a mark were called inactive. The source made the active and inactive calls. The calls were made as follows: active = growth percent below 10; inactive = the rest.

As to `Cn1c2c(c3ccccc31)CCN1C[C@@H]3CCCC[C@H]3C[C@@H]21`, the growth was 32.9% in the assay on T-47D breast; 22.5% in the assay with BT-549 breast; -53.4% (active) with MDA-MB-435 melanoma; 13.9% with MCF7 breast; -10.1% (active) in the assay on HCT-116 colon; -4.34% (active) in the assay with HCC-2998 colon. Also, the growth in the assay with KM12 colon is -32.3% (active).

Turning to `O=C1OCc2cccc3cccc1c23`, the growth was 114% in the assay with T-47D breast; 115% with MDA-MB-435 melanoma; 98.2% in the assay with SW-620 colon; 86.3% in the assay with MCF7 breast; 104% in the assay with HCT-116 colon; 106% in the assay on HCC-2998 colon. Besides, the growth with KM12 colon is 104%.

On to `C/C=C1\SC(=S)NC1=O`, for which the growth with T-47D breast is 92.6%; with BT-549 breast, 95.7%; in the assay with MDA-MB-435 melanoma, 101%; in the assay on MCF7 breast, 86.9%; in the assay on HCT-116 colon, 96.9%; with HCC-2998 colon it was 85%. In addition, in the assay with KM12 colon, the growth was 106%.

Consider `Cc1ccc2nc(-[n+]3cc4ccccc4cc3C)ccc2c1`, for which the growth in the assay on T-47D breast was 15.3%; with BT-549 breast, 0.0135% (active); with MDA-MB-435 melanoma, 27.8%; with MCF7 breast, 20.3%; in the assay with HCT-116 colon, 25.8%; in the assay on KM12 colon it was 31.5%.

For `Nc1nc(N)c2nc(CNc3ccc(C(=O)NC(CCC(=O)O)C(=O)O)cc3)cnc2n1` (stereo not given), the growth was 58% and 55.5% in the assay with T-47D breast; 45.3% and 45.4% with BT-549 breast; 35.8% and 24.4% in the assay on MDA-MB-435 melanoma; 18% and 16.3% in the assay with MCF7 breast; 21.2% and 10.3% with HCT-116 colon; 38.7% and 30.8% in the assay on KM12 colon.

In the case of `C[n+]1c(/C=C/c2ccc([N+](=O)[O-])cc2)ccc2ccccc21`, the growth in the assay with T-47D breast is 103%; in the assay on BT-549 breast, 107%; with MDA-MB-435 melanoma, 108%; in the assay on MCF7 breast, 96.1%; in the assay on HCT-116 colon, 102%; in the assay with KM12 colon, 80.8%.

Take `CCN(CC)CC(C)(C)C(=O)/C=C/c1ccc(Cl)c(Cl)c1`: the growth was -11.3% (active) in the assay with T-47D breast; 16.4% with BT-549 breast; 1.76% (active) with MDA-MB-435 melanoma; -13.8% (active) in the assay with MCF7 breast; -60.6% (active) in the assay with HCT-116 colon; -65.2% (active) with HCC-2998 colon. For the same compound, in the assay on KM12 colon, the growth was -4.49% (active).

Take `CC1OC2CC(=O)OC2C2=C1C(=O)c1c(O)cccc1C2=O` (stereo not given): the growth with T-47D breast is -30.1% (active); in the assay with BT-549 breast it was -98.5% (active); with MDA-MB-435 melanoma, -68% (active); with MCF7 breast, -45.2% (active); in the assay with HCT-116 colon it was -97.8% (active); in the assay with KM12 colon, 24.7%.

Consider `NC(=S)N/N=C\c1nccc2c(C(F)(F)C(F)(F)C(F)(F)F)cccc12`, for which the growth is 4.05% (active) in the assay on T-47D breast; 41.4% in the assay with BT-549 breast; 23.4% in the assay with MDA-MB-435 melanoma; 11.5% with MCF7 breast; 17.4% in the assay with HCT-116 colon; 13.3% in the assay on HCC-2998 colon. The growth in the assay on KM12 colon is 14.2%.

Turning to `Nc1nc(N)c2c(ccc3c2ccn3Cc2cccc([N+](=O)[O-])c2)n1`, the growth in the assay with T-47D breast was -67% (active); in the assay with BT-549 breast, -91.4% (active); with MDA-MB-435 melanoma, -93.4% (active); with MCF7 breast, -79.2% (active); in the assay on HCT-116 colon, -84.9% (active); with KM12 colon it was -92.3% (active).

As to `S=C(N/N=C/c1ccccn1)Nc1ccccn1`, the growth is 31% with T-47D breast; 38.1% in the assay on BT-549 breast; 47.4% in the assay with MDA-MB-435 melanoma; 14.3% in the assay on MCF7 breast; 1.18% (active) in the assay on HCT-116 colon; 25.2% with HCC-2998 colon. In addition, the growth with KM12 colon was 29.7%.

Consider `CN(C)CCOc1ccc2c(c1)C(=O)/C(=C\c1ncc([N+](=O)[O-])n1C)C2`, for which the growth in the assay on T-47D breast was 25.4%; with MDA-MB-435 melanoma, -73.6% (active); with MCF7 breast, -30.7% (active); in the assay on HCT-116 colon it was -5.59% (active); with KM12 colon, -68% (active).

Turning to `NC(=O)/C=C/C(=O)c1c(Cl)cccc1Cl`, the growth with T-47D breast is -62.4% (active); with BT-549 breast, -42.4% (active); in the assay on MDA-MB-435 melanoma it was -68% (active); in the assay on MCF7 breast it was -68.9% (active); in the assay on HCT-116 colon, -100% (active); in the assay with HCC-2998 colon, -98.6% (active). Besides, in the assay with KM12 colon, the growth is -51.4% (active).

`CCCCCC(CCCCC)C(=O)O`: the growth in the assay on T-47D breast was 100%; in the assay with MDA-MB-435 melanoma, 123%; in the assay on SW-620 colon, 110%; with MCF7 breast, 100%; in the assay with HCT-116 colon, 109%; with HCC-2998 colon, 119%. For the same compound, in the assay with KM12 colon, the growth is 109%.

In the case of `CCC(c1cccc(O)c1)C(CC)c1cccc(O)c1` (stereo not given), the growth in the assay on T-47D breast is 53.8%; with BT-549 breast, 66%; with MDA-MB-435 melanoma, -15.9% (active); in the assay with MCF7 breast, 16.8%; in the assay with HCT-116 colon, 34.4%; in the assay on HCC-2998 colon it was 67%. Also, in the assay on KM12 colon, the growth is 36.7%.

`O=C1C2=C(Nc3cc([N+](=O)[O-])ccc3N2)OC1c1c2ccccc2cc2ccccc12` (stereo not given): the growth is 47.4% in the assay on T-47D breast; 23.3% in the assay on BT-549 breast; 73% in the assay with MDA-MB-435 melanoma; 22.3% with MCF7 breast; 15.5% in the assay with HCT-116 colon; 72.6% in the assay on HCC-2998 colon. The growth with KM12 colon is 16.7%.

On to `N#CSCc1ccc(CSC#N)c(Cl)c1`, for which the growth with T-47D breast was 68.4%; with BT-549 breast, 56.5%; in the assay with MDA-MB-435 melanoma, 40.6%; with MCF7 breast, 22.7%; with HCT-116 colon, 43.6%; in the assay on HCC-2998 colon, 102%. In addition, the growth in the assay with KM12 colon was 69.3%.

Turning to `O=C(Oc1cccc2cccnc12)c1ccccc1`, the growth in the assay with T-47D breast is 38.6% and 95.2%; in the assay on BT-549 breast it was 101% and 107%; in the assay with MDA-MB-435 melanoma it was 88%; with MCF7 breast, 55.1% and 102%; in the assay with HCT-116 colon, 32.8% and 102%; in the assay on KM12 colon, 101% and 104%.

On to `CCOC(=O)/C=C/c1ccc([N+](=O)[O-])o1`, for which the growth in the assay on BT-549 breast is 62.7%; with MDA-MB-435 melanoma it was 44%; with SW-620 colon, 8.72% (active); in the assay on MCF7 breast, 25.5%; in the assay on HCT-116 colon, -54.3% (active); in the assay on HCC-2998 colon, 95.7%. Also, in the assay with KM12 colon, the growth is 87.4%.
